# Laboratory results: PubChem BioAssay
# Records with an inconclusive call do not appear. The source made the active and inactive calls. Rule as the data show it: active = fluorescence slope change above about 50%; inconclusive = mostly about 31% to 49%; inactive = weaker than that.
# Target: ATP-dependent translocase ABCB1 (Homo sapiens) (UniProt P08183)
# Assay: MDR1 (ABCB1) efflux transporter inhibition, cell-based (AID 377)
# Conditions: MDR1-expressing cells, fluorescent substrate accumulation slope; active compounds read high; concentration not given here
# Sequence of ATP-dependent translocase ABCB1 (Homo sapiens) (P08183 whole entry, looked up): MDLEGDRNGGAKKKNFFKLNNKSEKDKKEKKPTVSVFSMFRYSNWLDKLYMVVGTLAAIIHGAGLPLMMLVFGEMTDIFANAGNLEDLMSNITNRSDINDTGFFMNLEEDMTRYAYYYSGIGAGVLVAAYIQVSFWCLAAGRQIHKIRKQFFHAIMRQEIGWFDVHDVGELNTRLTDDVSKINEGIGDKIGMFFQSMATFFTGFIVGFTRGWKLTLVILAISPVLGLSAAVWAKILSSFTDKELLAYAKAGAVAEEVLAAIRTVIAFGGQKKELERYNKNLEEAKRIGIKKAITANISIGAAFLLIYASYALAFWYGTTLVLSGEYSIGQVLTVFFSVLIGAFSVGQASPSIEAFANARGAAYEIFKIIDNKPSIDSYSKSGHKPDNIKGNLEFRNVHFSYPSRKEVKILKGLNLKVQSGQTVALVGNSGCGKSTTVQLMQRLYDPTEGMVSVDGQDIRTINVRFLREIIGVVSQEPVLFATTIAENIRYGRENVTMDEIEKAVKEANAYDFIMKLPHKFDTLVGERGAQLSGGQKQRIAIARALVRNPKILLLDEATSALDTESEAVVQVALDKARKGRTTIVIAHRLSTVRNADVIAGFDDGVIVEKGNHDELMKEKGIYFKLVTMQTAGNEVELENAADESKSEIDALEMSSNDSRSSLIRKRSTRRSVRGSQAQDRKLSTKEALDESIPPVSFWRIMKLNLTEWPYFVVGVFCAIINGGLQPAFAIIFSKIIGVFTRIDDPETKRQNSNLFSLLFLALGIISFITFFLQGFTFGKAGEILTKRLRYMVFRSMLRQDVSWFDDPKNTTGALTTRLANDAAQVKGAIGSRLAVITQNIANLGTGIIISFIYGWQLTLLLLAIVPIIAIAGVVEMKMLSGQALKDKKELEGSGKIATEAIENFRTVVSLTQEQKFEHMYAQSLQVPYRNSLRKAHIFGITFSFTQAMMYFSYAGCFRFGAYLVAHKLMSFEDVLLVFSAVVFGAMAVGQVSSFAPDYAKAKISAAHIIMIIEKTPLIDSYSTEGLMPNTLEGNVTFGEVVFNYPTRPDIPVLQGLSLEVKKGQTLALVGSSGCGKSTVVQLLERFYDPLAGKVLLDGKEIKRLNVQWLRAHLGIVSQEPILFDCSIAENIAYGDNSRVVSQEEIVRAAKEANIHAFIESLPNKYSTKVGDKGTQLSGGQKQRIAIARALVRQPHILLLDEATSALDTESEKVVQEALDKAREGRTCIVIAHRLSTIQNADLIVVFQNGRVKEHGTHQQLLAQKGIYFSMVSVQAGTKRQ
row,Structure (SMILES),fluorescence slope change
1,CCC(=O)OC1C(C)OC(OC2C(C)OC(O[C@H]3[C@@H](CC=O)C[C@@H](C)[C@@H](O)/C=C/C=C/C[C@@H](C)OC(=O)C[C@@H](OC(=O)CC)[C@@H]3OC)C(O)C2N(C)C)CC1(C)O (some centres undefined),72% (active)
2,CC1CCC2(OC1)O[C@H]1C[C@H]3[C@@H]4CC[C@H]5C[C@@H](O)CC[C@]5(C)[C@H]4CC(=O)[C@]3(C)[C@H]1[C@@H]2C (some centres undefined),74.2% (active)
3,c1ccc2c3c([nH]c2c1)C1C2CCC(C4CCCNC42)N1CC3 (centres undefined),15.6% (inactive)
4,CC1=C(C(=O)O)N2C(=O)[C@@H](NC(=O)[C@H](N)c3ccc(O)cc3)C2SC1 (some centres undefined),66.4% (active)
5,CC(C)N1CCN(c2ccc(OC[C@@H]3CO[C@@](Cn4cncn4)(c4ccc(Cl)cc4Cl)O3)cc2)CC1,82.8% (active)
6,CC1OC(O[C@H]2/C=C/C=C/C=C/C=C/C=C/C=C/C=C/[C@H](C)[C@@H](O)[C@@H](C)[C@H](C)OC(=O)C[C@H](O)C[C@H](O)CC[C@@H](O)[C@H](O)C[C@H](O)C[C@]3(O)C[C@H](O)[C@@H](C(=O)O)[C@H](C2)O3)C(O)C(N)C1O (some centres undefined),94.6% (active)
7,CC[C@H](C)[C@H]1O[C@]2(CC[C@@H]1C)C[C@@H]1C[C@@H](C/C=C(\C)C(O[C@H]3C[C@H](OC)[C@@H](O[C@H]4C[C@H](OC)[C@@H](O)[C@H](C)O4)[C@H](C)O3)[C@@H](C)/C=C/C=C3\CO[C@@H]4[C@H](O)C(C)=C[C@@H](C(=O)O1)[C@]34O)O2 (some centres undefined),136% (active)
8,NCC1OC(OC2C(N)CC(N)C(O)C2O[C@@H]2O[C@H](CO)[C@H](O)C2O)C(N)C(O)C1O (some centres undefined),50.5% (active)
9,COc1ccc2cc3n(c(=O)c2c1OC)CCc1cc2c(cc1-3)OCO2,57.9% (active)
10,CC[C@H]1OC(=O)[C@H](C)[C@@H](OC2CC(C)(OC)C(O)C(C)O2)[C@H](C)[C@@H](OC2OC(C)CC(N(C)C)C2O)[C@](C)(O)C[C@@H](C)/C(=N\OCOCCOC)[C@H](C)[C@@H](O)[C@]1(C)O (some centres undefined),66.5% (active)
11,COc1ccc(CC(N)C(=O)N[C@@H]2C(O)[C@H](n3cnc4c(N(C)C)ncnc43)O[C@@H]2CO)cc1 (some centres undefined),10.7% (inactive)
12,C=C1C(=O)O[C@H]2C1CC/C(C)=C/CC[C@@]1(C)O[C@H]21 (some centres undefined),20.5% (inactive)
13,CC1O[C@H](O[C@]2(O[C@H]3CC[C@@]4(C)C(=CC[C@H]5[C@@H]6C[C@H]7[C@H]([C@H](C)[C@H]8CC[C@H](C)CN87)[C@@]6(C)CC[C@@H]54)C3)C[C@@H](O[C@@H]3OC(CO)[C@@H](O)[C@@H](O)C3O)[C@@H](O)C(CO)O2)C(O)[C@@H](O)[C@H]1O (some centres undefined),75.1% (active)
14,COc1cc([C@@H]2c3cc4c(cc3[C@@H](O[C@@H]3O[C@@H]5CO[C@@H](C)O[C@H]5[C@H](O)[C@H]3O)C3COC(=O)[C@@H]32)OCO4)cc(OC)c1O (some centres undefined),20.9% (inactive)
15,CC(=O)Nc1c(I)c(C(=O)NC2[C@H](O)OC(CO)[C@@H](O)[C@H]2O)c(I)c(N(C)C(C)=O)c1I (some centres undefined),95.2% (active)
16,CC[C@H]1OC(=O)[C@H](C)[C@@H](OC2CC(C)(OC)C(O)C(C)O2)[C@H](C)[C@@H](OC2OC(C)CC(N(C)C)C2O)[C@@H](C)C[C@](C)(O)[C@@H]2N[C@H](COCCOC)O[C@H]([C@H]2C)[C@]1(C)O (some centres undefined),59.6% (active)
17,COC(=O)C1[C@H]2C[C@H]3c4[nH]c5ccccc5c4CCN3C[C@H]2CC[C@@H]1O (some centres undefined),78.8% (active)
18,O=C(O)c1cc2ccccc2c(Cc2cc3ccccc3c(C(=O)O)c2O)c1O (tested in a mixture with another compound),14.8% (inactive)
19,C=C1CC23CC4C5[C@@]6(C)C[C@H](OC(=O)c7ccccc7)[C@@H](OC(C)=O)[C@@]57C2[C@H](OC(C)=O)[C@@H]1[C@H](O)[C@H]3[C@H]7N4C6,12.6% (inactive)
20,O=C(O)CCCC[C@@H]1SCC2NC(=O)NC21 (some centres undefined),79.8% (active)

row,Structure (SMILES),fluorescence slope change
1,Nc1ccc(S(=O)(=O)Nc2ccc3nccnc3c2)cc1,6.1% (inactive)
2,CO[C@@H]1[C@@H](OC2OC(C)C(OC3CC(C)(O)C(OC(=O)CC(C)C)C(C)O3)C(N(C)C)C2O)[C@@H](CC=O)C[C@@H](C)[C@@H](O)/C=C/C=C/C[C@@H](C)OC(=O)C[C@H]1OC(C)=O (some centres undefined),127% (active)
3,NCC1OC(OC2C(N)CC(N)C(OC3OC(CO)C(O)C(N)C3O)C2O)C(O)C(O)C1O (centres undefined),9.9% (inactive)
4,C[C@H](CCC(=O)O)[C@H]1CC[C@H]2[C@@H]3C(O)C[C@@H]4CC(O)CC[C@]4(C)[C@H]3CC[C@]12C (some centres undefined),167% (active)
5,COC1CC(O[C@H]2[C@H](C)[C@@H](OC3OC(C)CC(N(C)C)C3O)[C@@H](C)C[C@]3(CO3)C(=O)[C@H](C)[C@@H](O)[C@@H](C)[C@@H](C)OC(=O)[C@@H]2C)OC(C)C1O (some centres undefined),96.5% (active)
6,NCC[C@H](O)C(=O)NC1CC(N)C(OC2OC(CN)C(O)C(O)C2O)C(O)C1OC1OC(CO)C(O)C(N)C1O (some centres undefined),13.3% (inactive)
7,c1ccc2c(c1)CN1CCCCC1=N2,0.4% (inactive)
8,CC[N+]1(C)C2CCC1CC(OC(=O)[C@H]1CCC(C(=O)OC3CC4CCC(C3)[N+]4(C)CC)(c3ccccc3)c3ccccc31)C2 (some centres undefined),92.7% (active)
9,COc1ccc([C@@H]2CC(=O)c3c(O)cc(O[C@@H]4OC(CO[C@@H]5OC(C)[C@H](O)[C@H](O)C5O)[C@@H](O)[C@@H](O)C4O)cc3O2)cc1O (some centres undefined),9.9% (inactive)
10,NCC1OC(OC2C(N)CC(N)C(OC3OC(CO)C(O)C(N)C3O)C2O)C(N)CC1O (centres undefined),-2% (inactive)
11,COc1cc(Br)c(CC2c3cc(OC)c(OC)cc3CCN2C)cc1OC (centres undefined),9.4% (inactive)
12,CN(N=O)C(=O)N[C@@H]1C(O)OC(CO)[C@@H](O)[C@H]1O (some centres undefined),25.6% (inactive)
13,CC(=O)S[C@@H]1CC2=CC(=O)CC[C@]2(C)[C@H]2CC[C@@]3(C)[C@@H](CC[C@]34CCC(=O)O4)[C@H]12,162% (active)
14,COc1cc2cc(N(C)CCCNC(=O)C3CCCO3)cc(N)c2cc1OC (centres undefined),52.5% (active)
15,CCCC(=O)Nc1ncnc2c1ncn2[C@@H]1O[C@@H]2COP(=O)(O)O[C@@H]2C1OC(=O)CCC (some centres undefined),80% (active)
16,Nc1cccc2c1C(=O)c1cccc(N)c1C2=O,105% (active)
17,CC1(C)S[C@@H]2[C@H](NC(=O)C(NC(=O)N3CCNC3=O)c3ccccc3)C(=O)N2[C@H]1C(=O)O (some centres undefined),25.1% (inactive)
18,O=S(=O)(O)CCN1CCN(CCO)CC1,26.7% (inactive)
19,C[C@@H]1C(=O)O[C@H]2CC34[C@H]5C[C@@H](C(C)(C)C)C36[C@@H](OC(=O)[C@@H]6O)OC4(C(=O)O5)[C@]21O (some centres undefined),57.6% (active)
